Source: ChEMBL document CHEMBL3988442, “University of Dundee, Small-Polar-MMV Screening Library” (2021)
Among all 69,000 compounds or so, about 420 (0.61%) showed an effect of 50% or more. This excerpt belongs to a sample that is enriched for strong results.

These molecules were tested against T1, Histidine--tRNA ligase (Leishmania infantum) (UniProt A4I591) (assay: Leishmania infantum Histidine tRNA synthetase (LdHisRS)). Details: 30 µM.
T1 sequence (whole entry): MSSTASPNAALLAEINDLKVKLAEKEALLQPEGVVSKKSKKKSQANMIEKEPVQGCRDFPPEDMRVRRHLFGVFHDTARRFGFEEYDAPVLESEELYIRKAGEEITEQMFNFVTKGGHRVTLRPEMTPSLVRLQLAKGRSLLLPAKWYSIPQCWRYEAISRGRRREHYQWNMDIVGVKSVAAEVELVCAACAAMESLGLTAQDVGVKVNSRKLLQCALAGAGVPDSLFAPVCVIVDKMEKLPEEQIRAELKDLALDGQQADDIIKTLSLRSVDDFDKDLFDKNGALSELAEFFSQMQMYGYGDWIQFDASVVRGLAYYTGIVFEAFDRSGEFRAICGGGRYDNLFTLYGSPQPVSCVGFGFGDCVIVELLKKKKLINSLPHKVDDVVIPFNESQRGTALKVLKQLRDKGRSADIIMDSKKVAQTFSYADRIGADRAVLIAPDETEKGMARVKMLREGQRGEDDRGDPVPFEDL
Format: functional
Design: scale not given: in the data most compounds retested in dose-response had high values

| Compound | Percent Effect [%] |
| --- | --- |
| c1cnc(N2CCC3(CC2)CN(CC2CC2)c2ccccc23)nc1 | 70.7 |
| CCN1CC[C@@]2(C(=O)N3CCCC3)CCN(S(C)(=O)=O)CC[C@@H]12 | 21.4 |
| CNc1cc(C)nc(-c2cc(NC3CCNCC3)nc3[nH]ccc23)n1 | 32.6 |
| Cn1cc(Br)cc(NC(=O)Cc2cccs2)c1=O | 34 |
| Cc1nccc(C2CN(Cc3ccc(-c4ccccc4C(=O)O)o3)C2)n1 | 12.7 |
| NCC(c1ccc(Cl)cc1)N1CCc2sccc2C1 (centres undefined) | 13.7 |
| COc1ccc(CN2CCO[C@H]3[C@H](Oc4ccccn4)CC[C@@H]32)cc1 | 25.7 |
| COc1cc(C(=O)N2CCO[C@H]3[C@H](OCC4CC4)CC[C@@H]32)ccc1F | 12.1 |
| Cc1ccc(CN2Cc3ccccc3O[C@]3(CC[C@H](CO)CC3)C2)s1 | 16.5 |
| c1csc(N2CCN(c3ncnc4sccc34)CC2)n1 | 27.1 |
| CN(Cc1cccnc1)[C@@H]1CN(Cc2ccccn2)[C@@H]2CCCO[C@H]12 | 8.33 |
| O=C(c1ccccc1)N1CC[C@H]2C[C@@H](c3nnc(C4CC4)o3)O[C@@H]2C1 | 13.6 |
| COc1cc2c(nn1)CCN(Cc1noc(-c3ccccc3)n1)C2 | 24 |
| CCCn1nc2c(cc1=O)CN(Cc1nnc(C3CC3)o1)CC2 | 24.5 |
| COc1cc(CNc2cnn(C)c2)cc2c1OCCO2 | 53.6 |
| Fc1ccc(N2CCC3(CC2)CC(OCc2cccnc2)CO3)cc1 (centres undefined) | 56.1 |
| CS(=O)(=O)N1C[C@@H]2COC[C@@H](CC(=O)N3CCCO3)[C@@H]2C1 | 7.89 |
| O=C(c1ccccn1)N1CC[C@H]2[C@H]1CCN2S(=O)(=O)C1CC1 | 14 |
| CN1CCN(Cc2cnn(-c3ccccc3Cl)c2)[C@H]2CS(=O)(=O)C[C@H]21 | 5.71 |
| Cc1[nH]nc(CCC(=O)N2C[C@H]3CC[C@@H]2CN(C(=O)N(C)C)C3)c1C | 13.9 |
| Cc1csc(CN2C[C@@H]3COC[C@]3(C(=O)NCc3ccco3)C2)n1 | 7 |
| COCCN1C[C@H]2CC[C@@H]1CN(Cc1cc(=O)c3cc(C)ccc3[nH]1)C2 | 40.6 |
| COc1ccc(C(C)C)cc1C1CC(=O)NCc2nc(N(C)C)sc21 (centres undefined) | 31.2 |
| COC[C@]12COC[C@H]1CN(Cc1cc(OC)cc(OC)c1)C2 | 4.51 |
| Cc1cc(N2CCOCC2)ccc1NC(C)c1nc(C(C)C)no1 (centres undefined) | 39.1 |

| Compound | Percent Effect [%] |
| --- | --- |
| O=C(CC1CC1)N1C[C@@H]2CN(c3ccccc3)C(=O)[C@@H]2C1 | 21.1 |
| COc1ccc(C(C)=O)cc1CN1CCn2cccc2C1C (centres undefined) | 52.7 |
| N#Cc1cccc(CN2CCN(C(=O)C3CCC3)[C@@H]3CS(=O)(=O)C[C@@H]32)c1 | 23.3 |
| CC(C)c1cc(N2CC[C@H](F)C2)n2nccc2n1 | 22.2 |
| CN1C[C@@H]2CC[C@H](CC1=O)N2C(=O)c1cc2ccccc2[nH]c1=O | 19.5 |
| O=C(CS(=O)(=O)Cc1csc(-c2ccc(F)cc2)n1)NCC1CC1 | 48.2 |
| Cn1cc(NC(=O)Nc2ccccn2)cc(Cl)c1=O | 121 |
| O=C(c1nc2c(s1)CCCN2CC1CC1)N1CCOCC1 | 94 |
| O=C(CN1C[C@H]2C[C@H](OCc3ccccc3)C[C@H]2C1)N1CCOCC1 | 15.7 |
| Cc1ccccc1-c1noc(CN2CCc3nn(C)c(=O)cc3C2)n1 | 103 |
| Cc1ncc2c(n1)CN(CC1CCCCO1)CC2 (centres undefined) | 25.7 |
| O=C(C1CCOCC1)N1C[C@H]2CCC[C@@]2(COc2ccccn2)C1 | 0 |
| CN(C(=O)c1ccccn1)c1nc2c(s1)CCc1c-2cnn1C | 103 |
| COC[C@@]12CCO[C@@H]1CCN(C(=O)Cc1ccccc1F)C2 | 11.4 |
| O=S(=O)(N1CCCC1)N1C[C@@H](c2cccc(F)c2)[C@@H]2NCCCCC[C@H]21 | -7.37 |
| COc1cccc(C2C3=C(COC3=O)Nc3[nH]nc(C)c32)c1OC (centres undefined) | 16.7 |
| O=C(C1CCC1)N1CCN(Cc2ccccc2F)[C@H]2CS(=O)(=O)C[C@H]21 | 23.3 |
| COCc1nc2cc(NCc3cc[nH]n3)ccc2o1 | 106 |
| O[C@@]1(CN2CCN(Cc3ccncc3)CC2)CCCN2CCCC[C@@H]21 | 20 |
| COc1cc(N2C[C@H]3CCC[C@@H](CN4CCOCC4)[C@H]3C2)ncn1 | 17.4 |
| Cc1nc(-c2cc(Cl)c3c(c2)CC(CN)O3)c[nH]1 (centres undefined) | 40.5 |
| COc1cc(N2C[C@H]3CN(C(=O)c4cnccn4)C[C@H]3C2)ncn1 | 5.26 |
| COCCn1cc(NC(=O)C(C)CCc2ccccc2F)ccc1=O (centres undefined) | 102 |
| CCN1c2ccc(-c3cncn3CC(=O)NC(C)(C)C)cc2CC1C (centres undefined) | 42.1 |
| NC(=O)CN1C(=O)CO[C@H]2CN(Cc3ccc(Cl)cc3)C[C@H]21 | 10.8 |

| Compound | Percent Effect [%] |
| --- | --- |
| CC(C)n1nc2c(cc1=O)CN(Cc1nc(-c3ccco3)no1)CC2 | 2.67 |
| c1cncc(-c2ccc3c(c2)C2(CC3)CCN(c3nncs3)CC2)c1 | 53.3 |
| O=C(c1ccoc1)N1CC[C@H]2OCC[C@@]2(COc2ncccc2F)C1 | 24.5 |
| CCCC(O)CNc1cncc(Br)c1 (centres undefined) | 95.9 |
| Cc1noc(C(C)Nc2ccc3oc(=O)[nH]c3c2)n1 (centres undefined) | 16.4 |
| CCOC1CCN(C(=O)Nc2ccc(=O)n(C)c2)CC1 | 114 |
| Cc1ccccc1CC(C)(C)NC(=O)c1cccc(OCC(N)=O)c1 | 50.6 |
| Cc1ccc(C)c(OC(C)C(=O)NCCNc2cccnc2)c1 (centres undefined) | 60.6 |
| Cc1nc(CO[C@H]2CN(Cc3cccs3)[C@@H]3COC[C@H]23)cs1 | 8.06 |
| CCc1ncc2c(n1)CN(Cc1nnc(Cc3ccccc3)o1)CC2 | 31.2 |
| O=C(c1cncc(N2CC[C@@]3(O)CCNC[C@H]3C2)n1)N1CCCC1 | 0 |
| CNC(=O)CN1CCC(CN(C)Cc2ccc(C)cc2C)CC1 | 2.04 |
| Cc1ncsc1CNc1cccc(OCCN2CCCC2)c1 | 25.2 |
| CCn1cc(CNc2ccc3nccnc3c2)cn1 | 90.9 |
| CC(C)=CCN1CCN(Cc2ncc[nH]2)[C@H]2CS(=O)(=O)C[C@H]21 | 0 |
| COc1ccc(-n2cc(CNC(=O)c3ccccn3)nn2)cc1 | 18.8 |
| O=C1CCCC2=C1C(c1cccc(F)c1F)Nc1nonc1N2 (centres undefined) | 6.25 |
| COc1ncccc1CN1C[C@@H]2COC[C@]2(COc2cccnc2)C1 | 20.5 |
| Cc1cccc(CN2C(=O)CC[C@@H]3[C@H]2CCN3Cc2ccc(C)s2)n1 | 8.03 |
| Cc1ccnc(OC[C@]23COC[C@H]2CN(C(=O)C2=CCCCC2)C3)n1 | 5.56 |
| O=C(c1cscn1)N1CCO[C@H]2[C@@H](Oc3ccccn3)CC[C@@H]21 | 7 |
| O=C(c1ccccc1)N1C[C@@H]2CCCO[C@@H]2[C@H](N2CCOCC2)C1 | 17.5 |
| CCOCCN1CCN(Cc2nnc(-c3ccco3)o2)CC1 | 8.51 |
| O=S(=O)(CCCn1cncn1)Cc1cccc(F)c1 | -11.8 |
